Experimental data: PubChem BioAssay (EPA / NIEHS)
The source made the active and inactive calls. Rule for the calls: active = hit-call score of the fitted dose curve at least 0.9, where 1 is the maximum; inactive = score below 0.9.

What was measured:
[1] = BSK_3C_SRB: Viability Assessment in the BioMAP Diversity Plus: 3C Assay (AID 2283023); conditions: primary human endothelial cells (HUVEC);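 note: cells read 24 h after compound dosing; fitted both ways against DMSO so a hit may be signal rise or drop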
Method in brief: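 Absorbance at 560 nm of sulforhodamine B-stained (0.1%) total protein served as a cytotoxicity readout in human umbilical vein endothelial cells, 24 h after chemical treatment. Signal was fitted bidirectionally relative to DMSO.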

[2] = read-out: Matrix Metallopeptidase 1 (MMP1), MMP1 (gene 4312); test: BSK_BE3C_MMP1: BioMAP Diversity Plus: BE3C Assay for Matrix Metallopeptidase 1 (MMP1) Biomarker Activity (AID 2283024); conditions: primary human bronchial epithelial cells; actives raise or lower the signal
Method in brief: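 ELISA read-out of MMP1 in human lung bronchial epithelial primary cultures, 24 h post-dose; bidirectional curve fit vs DMSO baseline, gain or loss of signal scored.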

[3] = read-out: Pselectin, SELP (gene 6403); test: BSK_4H_Pselectin: BioMAP Diversity Plus: 4H Assay for Pselectin Biomarker Activity (AID 2283026); conditions: primary human endothelial cells (HUVEC); actives raise or lower the signal
Method in brief: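 HUVEC, 24 h chemical exposure; P-selectin read by ELISA. Bidirectional curve fit vs DMSO baseline; gain or loss of signal scored.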

[4] = BSK_BE3C_SRB: Viability Assessment in the BioMAP Diversity Plus: BE3C Assay (AID 2283028); conditions: primary human bronchial epithelial cells;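 for AC50: fitted both ways so AC50 may mark signal gain or loss versus DMSO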
Method in brief: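 Cells (human bronchial epithelial, primary) are treated with chemicals, and after 24 h the parallel cultures are fixed in 10% TCA. These are then stained with 0.1% SRB and read at 560 nm. Gain or loss of signal is fitted relative to DMSO.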

[5] = read-out: Thrombomodulin, THBD (gene 7056); test: BSK_3C_Thrombomodulin: BioMAP Diversity Plus: 3C Assay for Thrombomodulin Biomarker Activity (AID 2283029); conditions: primary human endothelial cells (HUVEC); actives raise or lower the signal
Method in brief: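 HUVEC, 3C conditions; compound 24 h; thrombomodulin by ELISA; bidirectional curve fit vs DMSO baseline; parallel SRB total-protein staining for cytotoxicity.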

[6] = read-out: Urokinase-type plasminogen activator receptor (uPAR), PLAUR (gene 5329); test: BSK_4H_uPAR: BioMAP Diversity Plus: 4H Assay for Urokinase-type plasminogen activator receptor (uPAR) Biomarker Activity (AID 2283030); conditions: primary human endothelial cells (HUVEC); actives raise or lower the signal
Method in brief: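 Cell-surface uPAR ELISA signal, measured 24 h after dosing human umbilical vein endothelial cells, was analyzed with bidirectional fitting relative to DMSO. Parallel SRB staining of total protein tracked overt cytotoxicity.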

[7] = read-out: Vascular endothelial growth factor receptor 2 (Homo sapiens) (UniProt P35968); test: BSK_4H_VEGFRII: BioMAP Diversity Plus: 4H Assay for Vascular endothelial growth factor receptor 2 (VEGFR2) Biomarker Activity (AID 2283031); conditions: primary human endothelial cells (HUVEC); actives raise or lower the signal;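 for AC50: cell-surface VEGFR2 protein level quantified by ELISA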
Method in brief: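 ELISA read-out of VEGFRII in primary human umbilical vein endothelium, taken 24 h after chemical treatment. Responses are expressed relative to DMSO, with bidirectional fitting.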

[8] = read-out: Human Leukocyte Antigen - DR isotype (HLADR), HLA-DRA (gene 3122); test: BSK_BE3C_HLADR: BioMAP Diversity Plus: BE3C Assay for Human Leukocyte Antigen - DR isotype (HLADR) Biomarker Activity (AID 2283032); conditions: primary human bronchial epithelial cells; actives raise or lower the signal
Method in brief: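 Primary human bronchial epithelial cells (BE3C); 24 h chemical exposure; HLA-DR by ELISA; bidirectional curve fit vs DMSO baseline.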

[9] = read-out: Vascular cell adhesion molecule 1 (VCAM1), VCAM1 (gene 7412); test: BSK_4H_VCAM1: BioMAP Diversity Plus: 4H Assay for Vascular cell adhesion molecule 1 (VCAM1) Biomarker Activity (AID 2283033); conditions: primary human endothelial cells (HUVEC); actives raise or lower the signal
Method in brief: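 HUVEC, 24 h post-dose; VCAM-1 by ELISA. Bidirectional curve fit vs DMSO baseline. Parallel SRB total-protein stain (0.1% SRB after 10% TCA fixation, 560 nm) for cytotoxicity.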

[10] = read-out: Interferon-gamma inducible Protein 10 (IP10), CXCL10 (gene 3627); test: BSK_BE3C_IP10: BioMAP Diversity Plus: BE3C Assay for Interferon-gamma inducible Protein 10 (IP10) Biomarker Activity (AID 2283034); conditions: primary human bronchial epithelial cells; actives raise or lower the signal
Method in brief: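 ELISA readout of IP-10 in BE3C system: primary human bronchial epithelial cells, 24 h post-dosing; bidirectional curve fit vs DMSO baseline.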

[11] = read-out: Monokine induced gamma interferon (MIG), CXCL9 (gene 4283); test: BSK_BE3C_MIG: BioMAP Diversity Plus: BE3C Assay for Monokine induced gamma interferon (MIG) Biomarker Activity (AID 2283035); conditions: primary human bronchial epithelial cells; actives raise or lower the signal
Method in brief: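 Dose cells (human primary bronchial epithelial), incubate 24 h, quantify MIG by ELISA, then fit concentration–response in both directions relative to DMSO control.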

[12] = read-out: Urokinase-type plasminogen activator receptor (uPAR), PLAUR (gene 5329); test: BSK_BE3C_uPAR: BioMAP Diversity Plus: BE3C Assay for Urokinase-type plasminogen activator receptor (uPAR) Biomarker Activity (AID 2283039); conditions: primary human bronchial epithelial cells; actives raise or lower the signal
Method in brief: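 ELISA readout of uPAR on human lung primary bronchial epithelial cells, 24 h post-dosing. Bidirectional curve fit relative to DMSO vehicle baseline; gain or loss of signal both scored.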

[13] = read-out: Interleukin-6 (IL6), IL6 (gene 3569); test: BSK_CASM3C_IL6: BioMAP Diversity Plus: CASM3C Assay for Interleukin-6 (IL6) Biomarker Activity for (AID 2283040); conditions: primary human coronary artery smooth muscle cells; actives raise or lower the signal
[14] = read-out: Interleukin-8 (IL8), CXCL8 (gene 3576); test: BSK_CASM3C_IL8: BioMAP Diversity Plus: CASM3C Assay for Interleukin-8 (IL8) Biomarker Activity (AID 2283042); conditions: primary human coronary artery smooth muscle cells; actives raise or lower the signal;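 note: IL-8 protein level quantified by ELISA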
[15] = read-out: Human Leukocyte Antigen - DR isotype (HLADR), HLA-DRA (gene 3122); test: BSK_CASM3C_HLADR: BioMAP Diversity Plus: CASM3C Assay for Human Leukocyte Antigen - DR isotype (HLADR) Biomarker Activity (AID 2283043); conditions: primary human coronary artery smooth muscle cells; actives raise or lower the signal;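 note: cell-surface HLA-DR protein level quantified by ELISA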
[16] = read-out: Macrophage colony-stimulating factor (MCSF), CSF1 (gene 1435); test: BSK_CASM3C_MCSF: BioMAP Diversity Plus: CASM3C Assay for Macrophage colony-stimulating factor (MCSF) Biomarker Activity (AID 2283044); conditions: primary human coronary artery smooth muscle cells; actives raise or lower the signal;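 note: M-CSF protein amount quantified by ELISA after 24 h exposure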
[17] = read-out: Low-density lipoprotein receptor (LDLR), LDLR (gene 3949); test: BSK_CASM3C_LDLR: BioMAP Diversity Plus: CASM3C Assay for Low-density lipoprotein receptor (LDLR) Biomarker Activity (AID 2283045); conditions: primary human coronary artery smooth muscle cells; actives raise or lower the signal;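 note: LDLR protein level on the cell surface quantified by ELISA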
[18] = read-out: Monocyte Chemoattractant Protein-1 (MCP1), CCL2 (gene 6347); test: BSK_CASM3C_MCP1: BioMAP Diversity Plus: CASM3C Assay for Monocyte Chemoattractant Protein-1 (MCP1) Biomarker Activity (AID 2283046); conditions: primary human coronary artery smooth muscle cells; actives raise or lower the signal;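 note: MCP-1 level quantified by ELISA 24 h after dosing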
[19] = read-out: Transforming growth factor beta 1 (TGFb1), TGFB1 (gene 7040); test: BSK_BE3C_TGFb1: BioMAP Diversity Plus: BE3C Assay for Transforming growth factor beta 1 (TGFb1) Biomarker Activity (AID 2283036); conditions: primary human bronchial epithelial cells; actives raise or lower the signal
Method in brief: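 Read-out: ELISA for TGF-b1 in primary human bronchial epithelial cultures, 24 h post-dose. Bidirectional curve fitting vs DMSO control; gain or loss of signal both scored.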

[20] = BSK_3C_Vis: BioMAP Diversity Plus: 3C Assay for Morphology Visualization (AID 2283025); conditions: primary human endothelial cells (HUVEC);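 note: fitted both ways so gain or loss versus DMSO counts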;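 for AC50: light microscopy image of cell morphology used as background control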
Method in brief: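 HUVEC, 3C system; light microscopy of morphology at 24 h post-dose. Bidirectional fit vs DMSO baseline. Secondary readout, background-control function.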

Measured: AC50

O=C1CCCN1CCO
not listed: [19] | [20]
inactive: all other assays above

CC(C)(c1cc(Br)c(OCCO)c(Br)c1)c1cc(Br)c(OCCO)c(Br)c1
active: [1] 19.3 µM | [2] 0.911 µM | [3] 8.19 µM | [5] 28.6 µM | [6] 11.7 µM | [7] 9.45 µM | [9] 11.4 µM | [10] 4.54 µM | [16] 4.39 µM
not listed: [20]
inactive: all other assays above

C=CC(=O)OCC(Br)CBr (stereo not given)
inactive: [2] | [4] | [5] | [19] | [12]
active: [1] 32.5 µM | [20] 16.6 µM | [3] 20 µM | [6] 32.4 µM | [7] 37 µM | [8] 14.4 µM | [9] 20 µM | [10] 23.3 µM | [11] 31.4 µM | [13] 26 µM | [14] 30.4 µM | [15] 11.1 µM | [16] 20 µM | [17] 36 µM | [18] 27.1 µM

S=C(NC1CCCCC1)NC1CCCCC1
inactive: all assays above

O=C(Nc1ccccc1SSc1ccccc1NC(=O)c1ccccc1)c1ccccc1
active: [20] 14.1 µM | [5] 5.7 µM | [9] 20 µM | [10] 1.03 µM | [15] 5.29 µM
inactive: all other assays above

C=CC=CC=CCCCCC
active: [8] 5 µM | [10] 5 µM | [15] 5 µM
inactive: all other assays above

c1ccc2c(c1)ccc1ncccc12
active: [1] 14.3 µM | [20] 38.9 µM | [3] 20 µM | [6] 20 µM
inactive: all other assays above

COCc1c(C(C)C)nc(C(C)C)c(/C=C/[C@@H](O)C[C@@H](O)CC(=O)O)c1-c1ccc(F)cc1
active: [1] 0.0434 µM | [20] 0.00941 µM | [6] 0.456 µM | [14] 0.0375 µM
not listed: [3] | [4]
inactive: all other assays above

O=C(Cl)c1cc(C(=O)Cl)cc(C(=O)Cl)c1
inactive: [5] | [7] | [19]
active: [1] 20 µM | [2] 20 µM | [20] 12.5 µM | [3] 11.6 µM | [4] 29.1 µM | [6] 20 µM | [8] 28.8 µM | [9] 14.8 µM | [10] 30.4 µM | [11] 39.1 µM | [12] 24.4 µM | [13] 26.1 µM | [14] 30.3 µM | [15] 15.5 µM | [16] 14.5 µM | [17] 12.3 µM | [18] 32 µM

CCCCC(CC)COC(=O)c1ccccc1O (stereo not given)
active: [1] 15.7 µM | [20] 19.9 µM | [3] 16.2 µM | [7] 18.8 µM | [9] 14.9 µM
inactive: all other assays above

CCCCNc1ccc(NCCCC)c2c1C(=O)c1ccccc1C2=O
active: [2] 6.81 µM | [8] 5 µM | [10] 4.33 µM | [19] 5 µM | [12] 6.83 µM
inactive: all other assays above
